Test results from PubChem BioAssay AID686978 (National Center for Advancing Translational Sciences (NCATS), 2013).
Among all 420,000 compounds or so, about 64,000 (15%) were called active. About 27% were inconclusive and are not listed. Not all results are given here. Values without a mark were called inactive. The call rests on the fitted dose curve; in most records, active means well fitted inhibition curve with a large enough effect; inconclusive means small, poorly fitted or top-dose-only effect; inactive means flat fitted curve, though single readings scatter.

Assay: qHTS for Inhibitors of human tyrosyl-DNA phosphodiesterase 1 (TDP1): qHTS in cells in absence of CPT; further: nearly all actives have a fitted effect of over 55% in size
Settings: DT40 Tdp1-/- hTDP1 cells, no CPT, ATP luminescence, 48 h; activity change, negative = growth inhibition: at 46.2 µM (top of the series)
Outline: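 Growth of hTDP1-complemented DT40 Tdp1-knockout cells is measured by ATP luminescence after at least 48 hr compound exposure at 37 °C, with DMSO substituting for the 20 nM CPT used in the parallel screen.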
On the % scale 0 is the no-effect control and ±100 the full control effect; potency means the concentration at half of the fitted maximal effect.

SMILES	activity change, negative = growth inhibition [%]	Potency
O=C(COc1ccccc1)Nc1ccc(C(=O)N2CCCC2)cc1	22.5	–
Cc1cccc(C)c1NC(=O)CNC(=O)Cc1ccc(Br)cc1	-15.9	–
COc1ccccc1NC(=O)C1=C(C)Nc2ncnn2C1c1ccc(C)o1 (centres undefined)	6.2	–
CN1CCC(=NNC(=O)CN(c2cccc(Cl)c2)S(C)(=O)=O)CC1	-7.27	–
Cc1ccccc1C(=O)NCCN=C1NS(=O)(=O)c2ccccc21	17.6	–
O=C(O)CCCN1C(=O)C2C3c4ccccc4C(c4ccccc43)[C@@H]2C1=O (some centres undefined)	9.38	–
CSCC[C@H](NC(=O)CCCn1nnc2ccccc2c1=O)C(=O)O	2.85	–
Cc1ccc(N2C(=O)C(NC(=O)c3c(F)cccc3F)(C(F)(F)F)C3=C2CC(C)(C)CC3=O)cc1 (centres undefined)	-5.91	–
CCc1nnc(NC(=O)CSc2nc(SC)ns2)s1	-24.6	–
COc1ccc(-c2nc3ccccc3c(=O)n2CCc2ccc(O)cc2)cc1	–	9.2 µM (active)
COc1cccc2c1cc1c(=O)n(CC(=O)N3CCN(c4cccc(Cl)c4)CC3)nc(C)n12	-0.785	–
Nc1ccc(C(=O)NCc2ccccc2)cc1	2.25	–
COc1ccccc1C(=O)NNC(=O)c1ccc(NC(=O)c2ccccc2)cc1	-8.31	–
CNCC(O)c1ccc(O)c(O)c1 (centres undefined)	-15.9	–
OC(c1nc2ccc(F)cc2[nH]1)C(O)c1nc2ccc(F)cc2[nH]1 (centres undefined)	-27.1	–
O=C1CCC[C@@H]2CC(N3CCCCC3)C[C@@H]3CCN1[C@H]23 (some centres undefined)	-9.79	–
CN(C(=O)CSc1nnc(N)s1)c1c(N)n(Cc2ccccc2)c(=O)[nH]c1=O	-3.27	–
CCc1nnc(NC(=O)CSc2nc3c(c(=O)n2-c2ccccc2OC)SCC3)s1	-17.8	–
CCOC(=O)c1c(S(=O)(=O)N2CCCC(C(=O)NCc3ccc(F)cc3)C2)c(C)n(CC)c1C (centres undefined)	-20.8	–
CCOC(=O)C1CCCN(C(=O)c2cccc3ccccc23)CC1 (centres undefined)	-29.7	–
CCCCN1CC(COCc2ccccc2)OCCS1(=O)=O (centres undefined)	-27.9	–
CCC(=O)Nc1cccc(NC(=O)CSc2nnnn2C2CCCC2)c1	-14.2	–
COc1ccc(CCN2CC(C(=O)OCC(=O)NCc3ccccc3Cl)CC2=O)cc1OC (centres undefined)	26.6	–
O=C(c1ccc2c(c1)N(Cc1ccccc1F)C(=O)c1ccccc1S2(=O)=O)N1CCOCC1	-16.3	–
Cc1ccsc1/C=N/n1c(=S)[nH]nc(C)c1=O	–	13 µM (active)
COc1cccc(NC(=O)N2C3CCCC2CC(NC(C)=O)C3)c1 (centres undefined)	22.8	–

SMILES	activity change, negative = growth inhibition [%]	Potency
CCC(C(=O)N1CCOCC1)n1c(C(=O)OC)cc2occc21 (centres undefined)	1.19	–
O=C(CN1CCN(c2ccc(O)cc2)CC1)Nc1ccc(-c2ccccc2)cc1	-44.9	–
NC(=O)COC(=O)c1cc(S(=O)(=O)N2CCN(c3ccccc3)CC2)ccc1Cl	-2.99	–
CCOc1ccccc1NC(=O)C1CCCN(S(=O)(=O)c2cn(C)cn2)C1 (centres undefined)	-6.57	–
O=C(CSc1nc2c(c(=O)[nH]1)CN(Cc1ccc(F)cc1)CC2)Nc1ccccc1Cl	0.998	–
COc1cc(OC)cc(C(=O)NC(=S)N2CCN(c3ccc(C(F)(F)F)cc3[N+](=O)[O-])CC2)c1	–	16.4 µM (active)
Cc1ccc(Cl)cc1N1CCN(C(=O)c2cn(C)c3ccc(S(=O)(=O)N(C)C4CCCCC4)cc3c2=O)CC1	-27.4	–
Cc1cc(NC(=O)CSc2nc(=O)cc(N)n2-c2ccc(F)cc2)no1	9.07	–
O=c1c(-c2ccccc2)cnc2n1CCS2	19.4	–
COc1ccccc1CN1CCC(CNC(=O)c2cnn(-c3ccccc3Cl)c2C2CCN(C(=O)OC(C)(C)C)CC2)CC1	–	8.2 µM (active)
Cc1c(CCOC(=O)CC23CC4CC(CC(C)(C4)C2)C3)sc[n+]1Cc1ccc([N+](=O)[O-])cc1	–	18.4 µM (active)
COc1ccccc1N(CC(=O)N1CCCCC1)S(=O)(=O)c1ccccc1	-24.2	–
COc1cc(OC)c2c(c1)OC(=O)CC2c1cc(OC)c(OC)c(OC)c1 (centres undefined)	4.96	–
NC(=O)COc1ccc(/C=N/NC(=O)C2CCCN2S(=O)(=O)c2ccc(Cl)cc2)cc1 (centres undefined)	-4.64	–
Cc1ccsc1C(=O)OCC(=O)Nc1cccc(F)c1	0.675	–
Cc1ccc(NC(=O)C(C)OC(=O)C2CC3CCCC(C2)C3=O)cc1S(=O)(=O)N1CCOCC1 (centres undefined)	-2.92	–
O=C(/C=C/c1ccc(F)cc1)NCCNC(=O)/C=C/c1ccc(F)cc1	4.93	–
Cc1noc(C)c1S(=O)(=O)NCCc1ccc(S(N)(=O)=O)cc1	-8.65	–
COc1ccccc1-c1ccnc(-n2ncc(C(=O)NCCc3ccncc3)c2C)n1	-3.85	–
CNC(=O)C(NC(=O)c1ccccc1)=C(C)C	5.77	–
COc1ccc(/C=C(\C#N)C(=O)ONC2=NCCCCC2)cc1	–	20.6 µM (active)
Nc1ccc(C(=O)OCC(=O)NC2CCS(=O)(=O)C2)cc1[N+](=O)[O-] (centres undefined)	33.8	–
O=C(Nc1cccnc1)c1noc2c1CCCCC2	-19.8	–
Cc1cc(C)c(OCC(=O)N(Cc2cccs2)C2CCS(=O)(=O)C2)c(C)c1 (centres undefined)	-24.9	–
O=NN(CCCl)C(=O)NCCc1cccc[n+]1[O-]	-3.59	–
COc1ccc(C(C(=O)NC2CCCCC2)N(C(=O)CCl)c2ccccc2Cl)cc1 (centres undefined)	–	14.6 µM (active)

SMILES	activity change, negative = growth inhibition [%]	Potency
Cc1ccc(-n2ncc3c(=O)n(-c4ccc(C)c(C)c4)c(-c4ccco4)nc32)cc1	–	18.4 µM (active)
O=S(N1CCCCCC1)C12CC3CC(CC(C3)C1)C2 (centres undefined)	-28.1	–
COc1ccc(-c2nc3cnc(OC)nc3n(Cc3ccc(F)cc3)c2=O)cc1	-15	–
COc1ccc(CN2CCCC(N3CCc4ccccc4C3)C2)c(O)c1 (centres undefined)	-21.1	–
CCN1CCN(c2ncnc3c2cnn3-c2ccc(C)c(C)c2)CC1	–	18.4 µM (active)
CCCN(c1ccc(C(C)C)cc1)S(=O)(=O)c1c(C)[nH]c(=O)[nH]c1=O	-9.18	–
CC(Nc1nc(C(F)(F)F)nc2ccccc12)c1cccs1 (centres undefined)	–	20.6 µM (active)
O=C(Nc1ncc([N+](=O)[O-])s1)C1COc2ccccc2O1 (centres undefined)	–	18.4 µM (active)
S=C(NC1CCCCC1)NN1CCOCC1	11.9	–
Cc1nc2c(ncn2-c2ccccc2)c(=O)n1NC(=O)CN1CCCC1	3.93	–
CCCNC(=O)c1onc(CSc2ccc(F)cc2)c1C(=O)NC(C)C	-18.8	–
O=C(COC(=O)CSc1nnc(-c2ccc(Cl)cc2)o1)Nc1cc(Cl)cc(Cl)c1	-9.27	–
COc1ccc(C2C3=C(CCCC3=O)N(CC(=O)O)C3=C2C(=O)CCC3)cc1	-5.43	–
COc1ccc(-c2nc3c(s2)CCc2onc(-c4ccc(OC)cc4)c2-3)cc1	–	16.4 µM (active)
COc1cc(-c2nnn(CC(=O)NCc3ccccc3)n2)cc(OC)c1OC	–	14.6 µM (active)
CC1C(=O)Nc2ccc(S(=O)(=O)N3CCN(c4ccccc4F)CC3)cc2NC1=O (centres undefined)	–	20.6 µM (active)
Nc1nnc(SCn2nnc3ccccc3c2=O)s1	-7.27	–
O=C(CNC(=O)c1ccc(-c2ccccc2)cc1)OCc1ccc(Cl)cc1	-16.5	–
Cc1ccc(CNC(=O)CSc2c(C)cnc3c2c(=O)n(C)c(=O)n3C)cc1	-15.4	–
COC(=O)CSC1=C(C#N)C(c2ccccc2OC)C(C(=O)OC)C(=O)N1 (centres undefined)	-2.46	–
CCOc1ccccc1N(CC(=O)NC1CCCCC1)C(=O)CCCC(=O)Nc1ccccn1	-20.7	–
Cc1ccc(CNS(=O)(=O)c2ccc3c(c2)N(C)CCO3)cc1	-25.3	–
CCOc1ccccc1C(=O)NC1(C(F)(F)F)C(=O)Nc2c1c(=O)[nH]c(=O)n2-c1ccc(F)cc1 (centres undefined)	-13	–
CCOC(=O)C1CCC(CN(Cc2ccc(OC)cc2)S(=O)(=O)c2ccc(F)c(C(=O)Nc3cc(C)ccc3C)c2)CC1 (centres undefined)	-11.9	–
COCCNC(=O)c1onc(CSc2cccc(C)c2)c1C(=O)O	-8.38	–
CCOC(=O)c1c(S(=O)(=O)N2CCCC(C(=O)NCc3cccc(C)c3)C2)c(C)n(C)c1C (centres undefined)	-4.19	–

SMILES	activity change, negative = growth inhibition [%]	Potency
COc1ccc(C(=O)Nc2ccc(CN3CCOCC3)cc2)cc1	-13.6	–
COc1ccc(Br)cc1C(=O)Nc1cccc(C)c1C	-22.7	–
O=[N+]([O-])c1cc([N+](=O)[O-])c(Oc2cc(F)cc(F)c2F)cc1NN1CCCCC1	-23.3	–
O=C1C[C@H]2C=CCc3cccc(c32)CN1Cc1ccccc1	–	20 µM (active)
Cc1cccc(C)c1NC(=O)NC1=CCCN1C	-1.42	–
COc1ccc(CCCNC(=O)C2Cc3c(-c4cccc(C(N)=O)c4)ccnc3O2)cc1 (centres undefined)	–	16.4 µM (active)
CCOc1ccc(NC(=O)C(CC(C)C)N2Cc3ccccc3C2=O)cc1 (centres undefined)	-20.1	–
O=c1cc(CSc2ccc(Cl)cc2)nc(N2CCOCC2)[nH]1	-8.75	–
CC(=O)c1ccc(OCC(O)CN2CCN(S(=O)(=O)c3cccc(Br)c3)CC2)cc1 (centres undefined)	-22.2	–
CC(=O)NC(C)(C)C1CC=C(C)/C(=N\O)C1 (centres undefined)	7.54	–
Cc1ccc(-c2cc(-c3coc4ccccc4c3=O)c3c(n2)-c2cc(Cl)ccc2OC3)cc1	-9.37	–
CCc1cccc(C)c1Nc1c(-c2ccc(N(C)C)cc2)nc2ncccn12	–	10.3 µM (active)
CC(CO)(CO)NC(=O)c1ccc(=O)[nH]n1	7.23	–
CCc1ccc(N(C(=O)c2csnn2)C(C(=O)NC2CCCCC2)c2ccncc2)cc1 (centres undefined)	-12.5	–
Cc1ccccc1CSCCNC(=O)C1CCN(S(=O)(=O)Cc2ccccc2)CC1	1.55	–
CCOc1ccc(S(=O)(=O)N2CCC(C(=O)OCc3ccc(OC)cc3)CC2)cc1	-10.8	–
CCOc1ccc(S(=O)(=O)N2CCC(C(=O)NCC(=O)Nc3cccc(Cl)c3C)CC2)cc1	-24.1	–
O=S1(=O)C[C@@H](N2CCN(CCO)CC2)[C@H](COCc2ccccc2)N1	20.9	–
COc1cccc(-c2nn(C)c3sc(C(=O)N4CCN(c5ccccc5)CC4)cc23)c1	–	23.1 µM (active)
CCOC(=O)c1csc(NC(=O)c2ccc(S(=O)(=O)N3CCCC3)cc2)n1	-3.18	–
COc1ccc(C2NC(=O)c3ccccc3N2)cc1 (centres undefined)	-29.5	–
CC1=C(C(=O)OCc2ccccc2)C(c2ccc(C(F)(F)F)cc2)NC(=O)N1CCCCCC(=O)O (centres undefined)	-0.318	–
Cc1cnc(CNc2nc(-c3cccnc3)nc3ccccc23)cn1	-8.11	–
COc1cc(C(=O)OCc2cc(=O)n3ccsc3n2)ccc1OC(C)C	–	20.6 µM (active)
COc1ccc(C2C(C(C)=O)=C(O)C(=O)N2Cc2cccnc2)cc1 (centres undefined)	-13.7	–
O=S(=O)(c1ccccc1)N1CN(Cc2ccc(F)cc2)c2nc3ccccc3nc21	-29.9	–
